A short description of assay [1]: S16 Schwann cell PMP22 intronic element firefly luciferase assay (AID 624032). Further: nearly all actives have a fitted effect of over 30% in size. An outline of the steps: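 Rat S16 Schwann cells stably carrying a PMP22 intronic element-driven Fluc reporter were seeded overnight, then exposed to compounds for 24 h at 37 °C. Luminescence was normalized to PTC124 (positive control) and DMSO (0% activity).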
The subject of the next assay is 3D7. In words: qHTS profiling for inhibitors of Plasmodium falciparum proliferation (AID 504749). Further: nearly all actives have a fitted effect of over 60% in size. Further: potency means the concentration at half of the fitted maximal effect. The following applies: P. falciparum in erythrocytes, SYBR Green DNA, 72 h; series mostly up to 28.7 µM. The procedure, abridged:
(§1)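 Quantitative HTS: compounds pinned into medium, infected erythrocytes added (0.3% parasitemia, 2.5% hematocrit), 72 h culture at 37 C under 5% CO2. Saponin/Triton lysis with SYBR Green I, overnight RT, then fluorescence read.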

The test system of another assay is 7G8. The description is as above. The following applies: P. falciparum in erythrocytes, SYBR Green DNA, 72 h; series mostly up to 28.7 µM. An outline of the steps:
as §1

The subject of another assay is ATS95. The description is as above. The following applies: P. falciparum in erythrocytes, SYBR Green DNA, 72 h; series mostly up to 28.7 µM. The procedure, abridged:
as §1

In the next assay the test system is C2A. Described as above. The following applies: P. falciparum in erythrocytes, SYBR Green DNA, 72 h; series mostly up to 28.7 µM. The procedure, abridged: as §1
Another assay has as its system CP191. The assay is described as above. The following applies: P. falciparum in erythrocytes, SYBR Green DNA, 72 h; series mostly up to 28.7 µM. The procedure, abridged:
as §1

A further assay deals with CP217. The assay is described as above. Particulars: P. falciparum in erythrocytes, SYBR Green DNA, 72 h; series mostly up to 28.7 µM. An outline of the steps: as §1
Another assay concerns CP250. Described as above. The following applies: P. falciparum in erythrocytes, SYBR Green DNA, 72 h; series mostly up to 28.7 µM. An outline of the steps: as §1
A further assay relates to CP335. Described as above. The following applies: P. falciparum in erythrocytes, SYBR Green DNA, 72 h; series mostly up to 28.7 µM. An outline of the steps: as §1
Another assay has as its system DFO2036. Described as above. Particulars: P. falciparum in erythrocytes, SYBR Green DNA, 72 h; series mostly up to 28.7 µM. The procedure, abridged: as §1
A further assay concerns DIV14. The description is as above. The following applies: P. falciparum in erythrocytes, SYBR Green DNA, 72 h; series mostly up to 28.7 µM. The procedure, abridged: as §1
The subject of another assay is DIV17. The description is as above. The following applies: P. falciparum in erythrocytes, SYBR Green DNA, 72 h; series mostly up to 28.7 µM. The procedure, abridged: as §1
The test system of the next assay is DIV30. The description is as above. The following applies: P. falciparum in erythrocytes, SYBR Green DNA, 72 h; series mostly up to 28.7 µM. The procedure, abridged:
as §1

A further assay deals with P94_40. The assay is described as above. The following applies: P. falciparum in erythrocytes, SYBR Green DNA, 72 h; series mostly up to 28.7 µM. The procedure, abridged: as §1
The test system of the next assay is PAD. The description is as above. Particulars: P. falciparum in erythrocytes, SYBR Green DNA, 72 h; series mostly up to 28.7 µM. An outline of the steps:
as §1

The test system of the next assay is PC26. Described as above. The following applies: P. falciparum in erythrocytes, SYBR Green DNA, 72 h; series mostly up to 28.7 µM. An outline of the steps:
as §1

The subject of a further assay is SC27B. Described as above. The following applies: P. falciparum in erythrocytes, SYBR Green DNA, 72 h; series mostly up to 28.7 µM. The procedure, abridged:
as §1

A further assay relates to TAB113. Described as above. The following applies: P. falciparum in erythrocytes, SYBR Green DNA, 72 h; series mostly up to 28.7 µM. An outline of the steps: as §1
In the next assay the test system is TAB165. The description is as above. The following applies: P. falciparum in erythrocytes, SYBR Green DNA, 72 h; series mostly up to 28.7 µM. An outline of the steps: as §1
The next assay relates to CP260. The assay is described as above. The following applies: P. falciparum in erythrocytes, SYBR Green DNA, 72 h; series mostly up to 28.7 µM. The procedure, abridged:
as §1

Results filed as inconclusive are left out. The source holds several records for some structures; these can differ, active in one and inactive in another. Activity calls are given as the source filed them. The call rests on the fitted dose curve; in most records, active means well fitted curve in the direction sought with a large enough effect; inconclusive means small, poorly fitted or top-dose-only effect, or another doubt; inactive means no such curve, though single readings can be large; an effect the other way counts as inactive or inconclusive.

For `CCCCC(=O)O[C@]1(C(=O)CO)CCC2C3CCC4=CC(=O)CCC4(C)C3C(O)CC21C` (stereo partly specified), the Potency result (in assay [1]; in the assay with 3D7; in the assay with ATS95; with C2A; in the assay on CP191; with CP217) was “inactive” in each case. Further, the Potency entry in the assay on CP250, with CP335, with DFO2036, with DIV14, with DIV17 and in the assay with DIV30 was “inactive” each time. The Potency entry in the assay on P94_40, with PAD, in the assay on PC26, with SC27B, with TAB113 and with TAB165 was “inactive” in each case. In the assay on 7G8, the Potency is 12.6 µM (active).
In the case of `COc1ccc(S(=O)(=O)N2c3ccc(Cl)cc3[C@](O)(c3ccccc3Cl)[C@@H]2C(=O)N2CCC[C@H]2C(N)=O)cc1OC`, the Potency result in the assay with 3D7, in the assay with ATS95, in the assay with C2A, in the assay on CP191, in the assay on CP217 and in the assay on CP250 was “inactive” throughout. Besides, the Potency entry in the assay on DFO2036, in the assay on DIV30 and in the assay with TAB113 was “inactive” each time. Further, the Potency with 7G8 was 11.2 µM (active).
`C/C(=C(/CCO)SS/C(CCO)=C(\C)N(C=O)Cc1cnc(C)nc1N)N(C=O)Cc1cnc(C)nc1N`: the Potency result (in assay [1]; in the assay on 3D7; in the assay on 7G8; in the assay on ATS95; in the assay on C2A; with CP191) was “inactive” each time. In addition, the Potency result in the assay with CP217, with CP250, in the assay with CP335, in the assay on DFO2036, in the assay on DIV14 and in the assay with DIV17 was “inactive” throughout. In addition, the Potency result in the assay with DIV30, in the assay on P94_40, with PAD, in the assay with PC26, with SC27B and with TAB113 was “inactive” in each case. Also, the Potency result in the assay with TAB165 is “inactive”.
Consider `CCC(=O)O[C@]1(C(=O)CCl)[C@@H](C)CC2C3C[C@H](F)C4=CC(=O)C=CC4(C)[C@@]3(F)C(O)CC21C` (stereo partly specified), for which the Potency in the assay on 3D7 was 11.2 µM (active); with 7G8, 1.58 µM (active); in the assay on ATS95, 6.31 µM (active); with C2A, 12.6 µM (active); in the assay with CP191, 7.94 µM (active); in the assay with CP217, 7.94 µM (active). Moreover, the Potency with CP250 was 12.6 µM (active); in the assay with CP260, 11.2 µM (active); in the assay on CP335 it was 10.7 µM (active); with DFO2036, 11.2 µM (active); with DIV14, 4.26 µM (active); in the assay on DIV17, 4.26 µM (active). Besides, the Potency in the assay with DIV30 was 12 µM (active); in the assay on P94_40, 8.91 µM (active); with PAD, 3.98 µM (active); in the assay on PC26, 12 µM (active); in the assay on SC27B, 7.94 µM (active); with TAB113, 8.91 µM (active). Besides, the Potency with TAB165 was 10 µM (active).
On to `CNC1=CN(O)C(c2ccccc2)=c2cc(Cl)ccc2=N1`, for which the Potency was 1 µM (active) in the assay with 3D7; 5.01 µM (active) in the assay on ATS95; 0.1 µM (active) with CP191; 7.94 µM (active) and inactive with CP260; 3.79 µM (active) in the assay on CP335; 3.16 µM (active) in the assay on DFO2036. The Potency in the assay with DIV14 was 1.51 µM (active); in the assay with DIV17, 2.13 µM (active); with DIV30, 4.26 µM (active) and inactive; in the assay with P94_40 it was 5.62 µM (active); in the assay on PC26 it was 4.26 µM (active); in the assay on TAB113, 2.82 µM (active). Moreover, the Potency in the assay with TAB165 is 4.47 µM (active). The Potency entry with 7G8 was “inactive”.
For `C[N+]12CCCC[C@@H]1CCC(=C(c1cccs1)c1cccs1)C2` (stereo partly specified), the Potency in the assay on 3D7 is 12.6 µM (active); in the assay on 7G8, 7.94 µM (active); in the assay on CP191, 8.91 µM (active); with CP217, 7.94 µM (active); in the assay on CP260 it was 11.2 µM (active); with CP335, 12 µM (active). The Potency in the assay with DFO2036 is 10 µM (active); with DIV14, 6.75 µM (active); in the assay with DIV17 it was 10.7 µM (active); in the assay with DIV30, 12 µM (active); in the assay on P94_40, 7.94 µM (active); in the assay with PAD it was 11.2 µM (active). Further, the Potency in the assay on PC26 is 15.1 µM (active); with TAB113, 11.2 µM (active); with TAB165 it was 12.6 µM (active).
